Bioassay records: PubChem, several laboratories
PLC-beta3 inh – blocks human PLC-beta3 enzyme activity; inhibition, % at 12.2 µM; AID 720704; Q01970; actives 0.18% (n = 370,000); Purified PLC-beta3, fluorogenic substrate, fluorescence; in the data active = inhibition above about 11%;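 also: 0% = median of compound wells on plate and 100% = full blocker control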
FAS TE block – blocks the thioesterase domain of human fatty acid synthase | P49327 | recombinant FAS-TE, OMFH fluorogenic substrate, fluorescence endpoint | inhibition, % at 15 µM | actives 0.67% (n = 360,000);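 active = compounds whose normalised, plate-corrected inhibition of enzyme fluorescence in the single-dose primary screen is 50% or more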;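 also: 0% = DMSO with enzyme and 100% = substrate without enzyme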
Cardio protect – modulators protecting cardiomyocytes from myocardial damage; AID 588492; actives 0.63% (n = 360,000); H9c2 cardiomyocytes, H2O2 injury protection, ATPLite, 2 h; protection from H2O2 cell death, % at 20 µM;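 active = compounds giving at least 50% protection of heart cells from peroxide-induced death in the single-dose screen, raw or plate-pattern-corrected value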;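 also: 0% = DMSO wells with peroxide and 100% = DMSO wells without peroxide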
PLCg1 inh – inhibitors of human phospholipase C gamma1 | P19174 | purified PLC-gamma1, fluorogenic substrate, fluorescence | inhibition, % at 12.2 µM | actives 0.84% (n = 370,000); in the data active = inhibition above about 9.5%
An asterisk follows results filed as active; i = inactive; . = no result shown. In the library only some 2.2% were active in any assay of this set; here they are far more common.

SMILES	PLC-beta3 inh	FAS TE block	Cardio protect	PLCg1 inh
Cn1c(=O)c2c(nc(SCCN3CCOCC3)n2Cc2ccc(Cl)cc2)n(C)c1=O	0	2	64*	-1
O=c1cc(-c2ccccc2)oc2c1ccc1ccccc12	-67	.	.	-53
O=c1cc(-c2cccnc2)oc2c1ccc1ccccc12	-154	4	76*	-106
COc1cc(C(=O)N/N=C(\c2ccccc2)c2ccccn2)cc(OC)c1OC	3	9	78*	8
CCCCS(=O)(=O)N1C2=NC(C(=O)OC)=C(C(=O)OC)[C@@H]3N(C)c4ccc(OC)cc4[C@]23C[C@H]1C(=O)OC	.	4	12	.
CCC(C)[C@H](N)c1cn([C@@H](CCCCN)C(=O)N2CCNCC2)nn1 (stereo partly specified)	-1	-13	-2	1
COc1ccccc1NC(=O)CN1CCN(c2ccc(F)cc2)CC1	-2	8	-1	3
N#CC1=C(N)Oc2c(ccc3cccnc23)C1c1ccccc1 (stereo unspecified)	-83	3	58*	-53
CNC(=O)c1ccc(-c2sc3nc(N4CCOCC4)c4c(c3c2N)CC(C)(C)OC4)o1	i	0	97*	i
CNc1ccc(C(=O)OCC(=O)NC(=O)NC2CCCC2)cc1[N+](=O)[O-]	-5	-2	0	13*
COc1cc(NC(=O)C2CCCN(S(=O)(=O)c3ccc(C)cc3)C2)cc(OC)c1 (stereo unspecified)	1	.	.	3
CCOC(=O)[C@@]12CCCC=C1N(CCc1ccc(Cl)cc1)C(=O)[C@H]2CC(=O)NCc1ccc(C)o1	2	.	.	4
O=C1NC[C@H](c2ccccc2)OC(=O)[C@H](Cc2ccc(F)cc2)C/C=C\C[C@H]1CC(=O)N(CCO)Cc1ccccc1	6	14	94*	3
COc1ccc(N2CC(C(=O)NCc3n[nH]c(=O)c4ccccc34)CC2=O)cc1 (stereo unspecified)	-5	-6	65*	0
Cc1cccc(OCC(=O)NCC(=O)N/N=C/c2cc(Br)cc(Br)c2O)c1	-39	23	59*	-14
CCCn1nc(C(=O)Nc2nc(-c3ccccn3)cs2)c2ccccc2c1=O	-21	10	86*	-13
COCCNC(=O)C(c1ccc(C)cc1)N(Cc1ccccc1)C(=O)CCC(=O)Nc1ccccn1 (stereo unspecified)	-10	-3	-2	0
CCCNC(=O)COC(=O)C1CCN(S(=O)(=O)c2ccc3c(c2)OCCO3)CC1	0	-5	4	1
O=c1[nH]cc(N=Cc2cc(Cl)cc(Cl)c2O)c(=O)[nH]1	-11	-1	49*	-2
CN1C(=O)c2cc(NC(=O)Cc3cccs3)ccc2OC[C@@H]2O[C@@H](CC(=O)N[C@H]3CCN(Cc4ccccc4)C3)CC[C@@H]21	-2	.	.	-2
C[C@@H]1[C@H](c2ccccc2)OC(O)([C@H](Cc2ccccc2)NC(=O)OC(C)(C)C)CN1C (stereo partly specified)	0	.	.	-1
COCCN1C(=O)COc2ccccc2C1C(=O)NC1CCCCC1 (stereo unspecified)	1	-6	.	3
O=C(CCCN1C(=O)c2cccc3cccc(c23)C1=O)N1CCN(c2ccccc2O)CC1	-1	11	67*	0
COC(=O)C[C@H]1CC[C@@H]2[C@H](COc3ccc(NS(C)(=O)=O)cc3C(=O)N2C)O1	0	.	.	-1
COc1ccc2[nH]c(=O)c(CN(C3CCCCC3)C(c3nnnn3Cc3ccco3)C(C)C)cc2c1 (stereo unspecified)	.	-3	95*	.
SMILES	PLC-beta3 inh	FAS TE block	Cardio protect	PLCg1 inh
CC(=O)Nc1ccc(NC(=O)CSCc2ccccc2Cl)cc1	-4	-1	1	-1
O=C(O)c1cc([N+](=O)[O-])c(Sc2nc3ccccc3[nH]2)c([N+](=O)[O-])c1	1	8	-2	5
COC(=O)[C@]12C[C@H](CC(=O)NCc3cccs3)C(=O)N(Cc3cccc4ccccc34)C1=C[C@H](COCc1ccccc1)O[C@@H]2C	-2	.	.	4
Cc1cnc(C=O)c2cccc([N+](=O)[O-])c12	-4	-5	57*	0
CCCCOCCCNC(=O)C[C@@H]1C(=O)N2CCCC3=C2[C@@]1(C(=O)OCC)CCC3	1	.	.	-2
CCCCN1CN2Cc3ccc(C)cc3C2CS1(=O)=O (stereo unspecified)	-13	.	.	-10
COc1cccc(CNC(=S)Nc2ccc3c(c2)c(=O)n(C)n3Cc2ccc(F)cc2)c1	i	4	-6	i
Cc1ccc(C)c(S(=O)(=O)N2CCN(C(=O)CSc3ccccc3)CC2)c1	-5	9	-3	4
N=c1c(S(=O)(=O)c2ccc(Cl)cc2)cc2c(=O)n3ccccc3nc2n1C1CCCCC1	-9	65*	-10	1
